From PubChem BioAssay (NCI)
The panel holds about 83,000 compounds, 20% with a hit somewhere; the sample as a whole holds those more often.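 Plates (96-well) were seeded with cells, treated with compound at one concentration, and incubated for 48 hours before percent growth was determined.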 Unmarked numbers belong to inactive results. Active and inactive are the calls of the source.

These molecules were tested on NCI-H522 lung (assay: NCI-60 one-dose screen, 48 h (100 = growth as untreated, 0 = no growth, -100 = all killed)). Settings: 10 µM unless noted.
Protocol: Growth inhibition of the NCI-H522 human Non-Small Cell Lung tumor cell line is measured as a screen for anti-cancer activity. Cells are grown in 96 well plates and exposed to the test compound for 48 hours. Compounds are tested at a single concentration, which is 10^-5 M for most compounds. The reported endpoint is percent growth (GI% or GIPRCNT), where numbers from 0 - 100% represent growth inhibition, and numbers from -100% - 0 represent cell death. For example, a value of 40 represents 60% growth inhibition. A value of 0 means no net growth occurred over the course of the experiment. A value of -40 indicates 40% of cells at the beginning of the experiment died by the end of the experiment. A value of -100 means all cells are dead at the end of the experiment.
NCI-60 Human Tumor Cell Lines Screen was performed using the standard one-dose NCI protocol, which is described in more detail at https://dtp.cancer.gov/discovery_development/nci-60/default.htm.
Compounds with GIPRCNT values below 10 were considered active. Activity score was based on GIPRCNT using the following formula: […]
Score is 0 for GIPRCNT values of 100 or above, 50 for GIPRCNT values of 0, and 100 for GIPRCNT values of -100.

Row | Compound | growth
1 | Nc1n[nH]c2cc(F)c([C@@H]3Nc4ccc5[nH]ncc5c4[C@H]4C5CCC(C5)[C@@H]34)cc12 (stereo not given in full) | -19% (active)
2 | Cc1cc(C)nc(SC2=C(Nc3cccc(Cl)c3C)C(=O)N(Cc3ccccc3)C2=O)n1 | 51.3% [30 µM]
3 | C/C1=C\CC[C@@]2(C)O[C@H]2[C@H]2OC(=O)C(CN3CCN(CC4C(=O)O[C@H]5[C@H]4CC/C(C)=C/CC[C@@]4(C)O[C@@H]54)CC3)[C@@H]2CC1 (stereo not given in full) | 33.4%
4 | N#CN1CC[C@H](C(=O)Nc2cc3cc(C(N)=O)ccc3cn2)C1 | -50% (active)
5 | O=C1/C(=C/N2N=C(c3ccc4ccccc4c3)CC2c2ccccc2O)SC(=S)N1c1cccnc1 (stereo not given) | 21.1%
6 | Cn1cc(C(=O)c2nc(-c3c[nH]c4ccc(F)cc34)no2)c2cc(F)ccc21 | 80.1%
7 | C#CC(F)(F)[C@]1(O)CC[C@H]2[C@@H]3CCC4=CC(=O)CCC4=C3[C@@H](c3ccc(C4CC4)cc3)C[C@@]21C | -70.1% (active)
8 | CCn1c(Cc2ccccc2Nc2c(Cl)cccc2Cl)nnc1SCC(=O)NN1C(=O)/C(=C/c2cc(OC)c(O)c(OC)c2)SC1=S | -1.58% (active)
9 | CCCCn1c(-c2ccc(C(=O)O/N=C(\N)c3ccc4c(c3)OCO4)cc2)nc(-c2ccccc2)c1-c1ccccc1 | -37.1% (active)
10 | O=[N+]([O-])c1ccccc1/C=N\NC(=S)N/N=C/c1ccccc1[N+](=O)[O-] | 23.2%
11 | CC(C)CC1C(=O)N2CCC[C@H]2C2(O)O[C@](NC(=O)C3C=C4c5cccc6[nH]c(Br)c(c56)C[C@H]4N(C)C3)(C(C)C)C(=O)N12 (stereo not given in full) | 53.5%
12 | Cc1ccc(OC(=O)c2ccc(Cl)cc2)cc1 | 76.1%
13 | CCOC(=O)n1cc(-c2nonc2-c2cn(C)c3ncccc23)c2cc(F)ccc21 | 72%
14 | OCc1ccc(N2CCc3cccc(F)c3C2)cc1Cl | 80.6% [0.1 µM]
15 | CCOc1ccc(-n2nc(C(=O)Nc3cc(OC)c(OC)c(OC)c3)nc2-c2cc(OC)c(OC)c(OC)c2)cc1 | 65.9%
16 | CC1(C)CC[C@]2(C(=O)Nc3ccccn3)CC[C@]3(C)C(=CC[C@@H]4[C@@]5(C)C/C(=C/c6cccnc6)C(=O)C(C)(C)[C@@H]5CC[C@]43C)[C@H]2C1 | 30.5%
17 | COc1cc(C=Nc2oc(-c3ccccc3)c(-c3ccccc3)c2C#N)cc(CN2CCCCC2)c1O | 88%
18 | CC1CCNC(C)C1 (stereo not given) | 103%
19 | N#Cc1cnn(-c2nc3c(Cl)cccc3s2)c1N | 67.7%
20 | C=C(C)[C@@H]1CC[C@]2(C(=O)OC)CC[C@]3(C)[C@H](CC[C@@H]4[C@@]5(C)C/C(=C/c6ccc(OC)cc6)C(=O)C(C)(C)[C@@H]5CC[C@]43C)[C@@H]12 | 78.8%

Row | Compound | growth
21 | O=C1/C(=C/c2ccc(Cl)cc2)SC(=S)N1CCc1ccc(O)cc1 | -30% (active)
22 | CCCc1cc(=O)n2c(C(=O)Nc3ccc(F)cc3)c(C(=O)Nc3ccc(F)cc3)sc2n1 | 62.7% [30 µM]
23 | CCCCCCCCCCCCC[N+](C)(C)Cc1ccccc1 | -60.1% (active)
24 | O=C1NC(=S)N[C@H]1CC(=O)n1cnc2ccccc21 | 98.4%
25 | COc1ccc(-c2nc3cc(C(=O)Nc4cc(OC)c(OC)c(OC)c4)ccc3n2C2CCCCC2)cc1 | 77.2%
26 | COc1cc2c(cc1-c1c(C)noc1C)ncc1nc(C3CCC(F)(F)CC3)n([C@H](C)COC(F)F)c12 | 30.3%
27 | O=c1nc2oc3ccc4ccccc4c3cc-2s1 | -3.74% (active)
28 | O=C1C=CC(=O)N1c1ccc2c(c1)Cc1cc(F)ccc1-2 | 91.1%
29 | Cc1nc(/N=C(\N)NC(=O)Nc2cccc([N+](=O)[O-])c2)sc1C | 49.2%
30 | c1ccc(-c2c(-c3ccccc3)[n+](Cc3ccc4ccccc4c3)c(-c3ccc(-c4nc5ccccc5s4)cc3)n2Cc2ccc3ccccc3c2)cc1 | -81.3% (active)
31 | Cc1cc(C)nc(SC2=C(Nc3cc(Cl)ccc3O)C(=O)N(Cc3ccccc3)C2=O)n1 | 58.6% [30 µM]
32 | O=[N+]([O-])c1ccc2c(c1)Cc1cc(F)ccc1-2 | 104%
33 | C=C1c2nc3ccccc3n2C=C(c2cccc(Cl)c2)N1Cc1ccc(OC)cc1 | -10.9% (active)
34 | OCCN1CCN(c2nc(Nc3ccc(-c4nc5ccccc5[nH]4)cc3)c3cn[nH]c3n2)CC1 | -85.6% (active)
35 | Cc1cc(N2CCN(c3ccnc4cc(Cl)ccc34)CC2)nc(N2CCOCC2)n1 | 85.3%
36 | CN(C)CCN1C(=O)c2cccc3c(N)ccc(c23)C1=O | 7.81% (active)
37 | COc1cccc(-c2nc3sccn3c2-c2ccnc(NCCNS(=O)(=O)c3ccc(F)cc3)c2)c1 | 32.3%
38 | COc1cc(C(=O)Oc2ccccc2OC(=O)c2cc(OC)c(OC)c(OC)c2)cc(OC)c1OC | 89.6%
39 | COc1cc2nc(N3CCCC3)nc(Nc3ccccc3)c2cc1OC | -53% (active)
40 | Fc1ccc(CNc2cccc3[nH]c(C(F)(F)F)nc23)cc1 | 79.7%
